We go through 9 compounds from ChEMBL document CHEMBL1961873, “Compounds: GSK PKIS; Assays: Nanosyn kinase panel” (2012).

Assay [1] deals with Serine/threonine-protein kinase MARK2 (Homo sapiens) (UniProt Q7KZI7). To be noted: at 1 µM.
Assay [2] addresses PAS domain-containing serine/threonine-protein kinase (Homo sapiens) (UniProt Q96RG2). The settings on record: at 0.1 µM.
Assay [3] has the same target. To be noted: at 1 µM.
Assay [4] has as its target Phosphorylase b kinase gamma catalytic chain, skeletal muscle/heart isoform (Homo sapiens) (UniProt Q16816). The settings on record: at 0.1 µM.
Assay [5] shares this target. The settings on record: at 1 µM.
Assay [6] deals with T1, Phosphorylase b kinase gamma catalytic chain, liver/testis isoform (Homo sapiens) (UniProt P15735).
T1 sequence (whole entry): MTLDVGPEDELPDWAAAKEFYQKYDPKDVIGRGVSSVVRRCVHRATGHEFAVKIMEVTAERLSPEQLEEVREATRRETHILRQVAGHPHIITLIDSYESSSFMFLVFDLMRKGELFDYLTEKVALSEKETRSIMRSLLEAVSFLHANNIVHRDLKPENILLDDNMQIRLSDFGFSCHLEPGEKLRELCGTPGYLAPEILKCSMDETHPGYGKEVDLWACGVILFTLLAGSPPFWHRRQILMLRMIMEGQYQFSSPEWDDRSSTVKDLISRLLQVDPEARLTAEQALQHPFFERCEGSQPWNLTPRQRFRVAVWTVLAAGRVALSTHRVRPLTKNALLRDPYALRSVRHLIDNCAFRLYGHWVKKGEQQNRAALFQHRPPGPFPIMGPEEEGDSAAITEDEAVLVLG
The settings on record: at 0.1 µM.

The target of assay [7] is T1, Phosphorylase b kinase gamma catalytic chain, liver/testis isoform (Homo sapiens). To be noted: at 1 µM.
In assay [8] the target is Serine/threonine-protein kinase pim-1 (Homo sapiens) (UniProt P11309). To be noted: at 0.1 µM.
Assay [9] shares this target. The settings on record: at 1 µM.
Assay [10] deals with Serine/threonine-protein kinase pim-2 (Homo sapiens) (UniProt Q9P1W9). To be noted: at 0.1 µM.
For assay [11] the target is unchanged. The settings on record: at 1 µM.
Assay [12] concerns the target Serine/threonine-protein kinase pim-3 (Homo sapiens) (UniProt Q86V86). The settings on record: at 0.1 µM.
Assay [13] shares this target. The settings on record: at 1 µM.
Assay [14] concerns the target T2, MAP kinase-activated protein kinase 5 (Homo sapiens) (UniProt Q8IW41).
T2 sequence (whole entry): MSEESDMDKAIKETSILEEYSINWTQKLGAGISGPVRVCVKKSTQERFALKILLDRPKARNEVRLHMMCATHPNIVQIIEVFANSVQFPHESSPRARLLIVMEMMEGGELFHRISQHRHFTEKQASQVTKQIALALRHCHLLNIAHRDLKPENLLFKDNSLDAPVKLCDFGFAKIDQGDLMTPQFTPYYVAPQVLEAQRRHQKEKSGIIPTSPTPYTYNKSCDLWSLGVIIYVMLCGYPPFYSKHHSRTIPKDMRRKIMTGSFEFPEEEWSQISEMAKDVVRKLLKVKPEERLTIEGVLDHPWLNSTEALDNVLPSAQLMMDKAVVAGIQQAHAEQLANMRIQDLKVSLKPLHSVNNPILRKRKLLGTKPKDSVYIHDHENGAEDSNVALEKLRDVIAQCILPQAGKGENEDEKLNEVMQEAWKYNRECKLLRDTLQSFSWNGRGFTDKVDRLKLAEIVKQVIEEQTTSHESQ
The settings on record: at 0.1 µM.

Assay [15] concerns the target T2, MAP kinase-activated protein kinase 5 (Homo sapiens). To be noted: at 1 µM.
For assay [16], the target named is Serine/threonine-protein kinase SIK1 (Homo sapiens) (UniProt P57059). To be noted: at 0.1 µM.
Assay [17] shares this target. The settings on record: at 1 µM.
Assay [18] has as its target Serine/threonine-protein kinase SIK2 (Homo sapiens) (UniProt Q9H0K1). The settings on record: at 0.1 µM.
The target is the same in assay [19]. The settings on record: at 1 µM.
The target of assay [20] is T3, Serine/threonine-protein kinase TBK1 (Homo sapiens) (UniProt Q9UHD2).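 Also: values are the mean TBK1 inhibition, taken from the GSK PKIS screening data.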
T3 sequence (whole entry): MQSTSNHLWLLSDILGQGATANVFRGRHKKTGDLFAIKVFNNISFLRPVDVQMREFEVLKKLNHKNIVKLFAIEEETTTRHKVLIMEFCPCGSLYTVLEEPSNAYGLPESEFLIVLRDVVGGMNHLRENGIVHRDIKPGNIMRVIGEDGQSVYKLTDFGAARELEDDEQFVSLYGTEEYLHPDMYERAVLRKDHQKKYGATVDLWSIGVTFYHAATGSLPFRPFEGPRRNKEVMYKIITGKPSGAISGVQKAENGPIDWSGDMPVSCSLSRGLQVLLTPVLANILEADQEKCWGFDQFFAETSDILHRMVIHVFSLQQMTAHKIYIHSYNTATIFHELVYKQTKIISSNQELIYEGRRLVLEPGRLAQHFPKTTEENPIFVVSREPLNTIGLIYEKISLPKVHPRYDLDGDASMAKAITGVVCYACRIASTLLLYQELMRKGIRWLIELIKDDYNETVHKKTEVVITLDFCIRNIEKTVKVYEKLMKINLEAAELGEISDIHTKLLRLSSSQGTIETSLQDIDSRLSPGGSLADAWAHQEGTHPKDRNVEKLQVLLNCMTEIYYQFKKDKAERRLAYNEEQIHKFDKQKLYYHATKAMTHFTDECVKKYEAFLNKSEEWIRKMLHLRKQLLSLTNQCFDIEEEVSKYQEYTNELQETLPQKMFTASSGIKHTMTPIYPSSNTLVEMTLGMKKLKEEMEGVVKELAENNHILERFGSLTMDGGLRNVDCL
The settings on record: at 0.1 µM.

Molecules are shown by their SMILES. “And” between values parts separate entries of the source, which are not always exact repeats. Equal entries are not always repeated.

Chain of Serine/threonine-protein kinase pim-2 (Homo sapiens) (Q9P1W9 whole entry, looked up): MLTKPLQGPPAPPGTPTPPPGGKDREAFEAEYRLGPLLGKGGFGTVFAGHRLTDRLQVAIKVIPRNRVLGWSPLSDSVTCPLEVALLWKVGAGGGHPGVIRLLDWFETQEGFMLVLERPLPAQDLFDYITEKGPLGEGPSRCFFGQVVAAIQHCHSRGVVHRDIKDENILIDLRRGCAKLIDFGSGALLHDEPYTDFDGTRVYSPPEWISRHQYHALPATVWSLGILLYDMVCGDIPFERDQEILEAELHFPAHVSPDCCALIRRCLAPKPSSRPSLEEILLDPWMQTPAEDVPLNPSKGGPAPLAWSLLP
Chain of Serine/threonine-protein kinase pim-1 (Homo sapiens) (P11309 whole entry, looked up): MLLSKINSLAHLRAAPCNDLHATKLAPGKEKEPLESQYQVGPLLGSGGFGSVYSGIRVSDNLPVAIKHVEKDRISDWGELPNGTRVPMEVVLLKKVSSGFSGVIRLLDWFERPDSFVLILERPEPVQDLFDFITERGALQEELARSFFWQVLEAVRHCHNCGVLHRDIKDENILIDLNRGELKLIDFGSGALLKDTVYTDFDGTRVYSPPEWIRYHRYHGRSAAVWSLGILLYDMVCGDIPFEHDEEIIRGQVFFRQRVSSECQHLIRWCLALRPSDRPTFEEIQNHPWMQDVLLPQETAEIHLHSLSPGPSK
Chain of Phosphorylase b kinase gamma catalytic chain, skeletal muscle/heart isoform (Homo sapiens) (Q16816 whole entry, looked up, canonical isoform): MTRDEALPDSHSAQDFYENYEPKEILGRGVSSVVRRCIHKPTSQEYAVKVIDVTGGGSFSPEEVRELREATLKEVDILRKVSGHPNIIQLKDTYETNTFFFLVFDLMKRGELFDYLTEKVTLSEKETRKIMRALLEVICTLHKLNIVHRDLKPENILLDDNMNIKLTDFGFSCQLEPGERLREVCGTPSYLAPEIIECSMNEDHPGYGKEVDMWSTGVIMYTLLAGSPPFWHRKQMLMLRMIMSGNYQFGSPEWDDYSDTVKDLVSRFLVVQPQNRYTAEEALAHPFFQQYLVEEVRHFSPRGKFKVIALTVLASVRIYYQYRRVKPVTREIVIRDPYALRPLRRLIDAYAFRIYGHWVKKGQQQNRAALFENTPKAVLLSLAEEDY
Chain of Serine/threonine-protein kinase MARK2 (Homo sapiens) (Q7KZI7 whole entry, the tested form may be a part): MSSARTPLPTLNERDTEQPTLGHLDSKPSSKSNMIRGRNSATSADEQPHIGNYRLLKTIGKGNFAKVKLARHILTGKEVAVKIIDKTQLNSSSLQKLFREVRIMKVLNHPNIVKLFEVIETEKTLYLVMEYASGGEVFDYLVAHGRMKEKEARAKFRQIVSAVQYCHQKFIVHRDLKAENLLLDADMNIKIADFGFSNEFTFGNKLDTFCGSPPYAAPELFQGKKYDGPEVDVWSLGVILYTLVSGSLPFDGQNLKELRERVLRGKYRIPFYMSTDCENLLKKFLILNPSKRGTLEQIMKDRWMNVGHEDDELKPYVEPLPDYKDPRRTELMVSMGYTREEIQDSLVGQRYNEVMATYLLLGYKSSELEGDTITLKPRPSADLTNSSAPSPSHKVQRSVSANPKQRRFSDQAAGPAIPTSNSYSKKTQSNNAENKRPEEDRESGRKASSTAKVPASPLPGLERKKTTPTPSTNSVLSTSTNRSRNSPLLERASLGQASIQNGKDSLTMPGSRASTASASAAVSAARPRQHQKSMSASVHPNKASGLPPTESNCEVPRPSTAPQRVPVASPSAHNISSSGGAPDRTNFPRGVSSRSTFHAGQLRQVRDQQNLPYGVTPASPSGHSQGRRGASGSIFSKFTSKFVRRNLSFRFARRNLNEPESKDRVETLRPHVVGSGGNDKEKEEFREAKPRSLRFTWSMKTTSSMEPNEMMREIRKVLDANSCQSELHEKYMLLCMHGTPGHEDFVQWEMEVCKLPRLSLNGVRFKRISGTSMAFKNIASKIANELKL
Chain of Serine/threonine-protein kinase SIK1 (Homo sapiens) (P57059 whole entry): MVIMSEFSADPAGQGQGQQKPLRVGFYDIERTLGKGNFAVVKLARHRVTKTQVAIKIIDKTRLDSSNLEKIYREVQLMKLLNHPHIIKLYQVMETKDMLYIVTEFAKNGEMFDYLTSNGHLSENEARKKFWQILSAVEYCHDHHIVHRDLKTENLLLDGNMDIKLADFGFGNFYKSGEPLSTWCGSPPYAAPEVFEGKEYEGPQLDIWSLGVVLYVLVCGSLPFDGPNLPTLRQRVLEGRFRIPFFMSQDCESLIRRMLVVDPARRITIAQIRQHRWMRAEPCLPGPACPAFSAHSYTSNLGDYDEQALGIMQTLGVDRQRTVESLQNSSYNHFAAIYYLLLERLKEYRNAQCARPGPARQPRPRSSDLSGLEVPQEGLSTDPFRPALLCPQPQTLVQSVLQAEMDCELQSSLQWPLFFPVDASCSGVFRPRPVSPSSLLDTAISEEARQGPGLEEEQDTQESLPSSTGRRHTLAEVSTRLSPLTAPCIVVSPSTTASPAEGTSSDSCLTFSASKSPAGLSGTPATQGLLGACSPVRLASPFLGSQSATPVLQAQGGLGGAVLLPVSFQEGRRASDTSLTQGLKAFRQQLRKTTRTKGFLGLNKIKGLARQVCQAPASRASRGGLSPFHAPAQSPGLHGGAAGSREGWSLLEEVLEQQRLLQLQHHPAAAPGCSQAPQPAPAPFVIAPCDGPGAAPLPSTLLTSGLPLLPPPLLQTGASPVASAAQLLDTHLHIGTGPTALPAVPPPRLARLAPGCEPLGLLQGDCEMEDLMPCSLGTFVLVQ
Chain of Serine/threonine-protein kinase SIK2 (Homo sapiens) (Q9H0K1 whole entry, looked up): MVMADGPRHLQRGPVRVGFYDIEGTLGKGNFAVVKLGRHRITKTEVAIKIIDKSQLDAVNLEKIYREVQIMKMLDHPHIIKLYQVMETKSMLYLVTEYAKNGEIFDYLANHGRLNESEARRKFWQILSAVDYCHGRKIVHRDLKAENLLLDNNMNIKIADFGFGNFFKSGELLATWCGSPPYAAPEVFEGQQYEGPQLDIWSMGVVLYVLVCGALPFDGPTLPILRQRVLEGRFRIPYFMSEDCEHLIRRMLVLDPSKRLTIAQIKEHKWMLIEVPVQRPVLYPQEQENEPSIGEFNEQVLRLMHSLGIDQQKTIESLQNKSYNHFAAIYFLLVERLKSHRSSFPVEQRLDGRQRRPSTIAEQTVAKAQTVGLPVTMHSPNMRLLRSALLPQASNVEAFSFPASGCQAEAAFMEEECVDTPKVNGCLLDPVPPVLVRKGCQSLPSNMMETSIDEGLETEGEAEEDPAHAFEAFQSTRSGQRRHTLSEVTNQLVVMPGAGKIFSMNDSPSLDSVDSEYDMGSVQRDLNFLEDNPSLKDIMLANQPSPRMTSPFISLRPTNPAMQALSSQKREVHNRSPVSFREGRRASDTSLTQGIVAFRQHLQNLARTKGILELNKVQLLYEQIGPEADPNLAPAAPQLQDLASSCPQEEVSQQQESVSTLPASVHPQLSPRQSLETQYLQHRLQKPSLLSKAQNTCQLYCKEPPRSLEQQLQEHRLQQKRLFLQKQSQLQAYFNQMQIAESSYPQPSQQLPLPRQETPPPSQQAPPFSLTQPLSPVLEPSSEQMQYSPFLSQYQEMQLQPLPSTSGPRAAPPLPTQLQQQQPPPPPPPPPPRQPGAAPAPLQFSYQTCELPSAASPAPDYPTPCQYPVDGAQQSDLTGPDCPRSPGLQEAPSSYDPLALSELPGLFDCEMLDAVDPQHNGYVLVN

`CS(=O)(=O)Nc1ccc(-c2ccc3c(NC(=O)C4CC4)n[nH]c3c2)cc1`: the inhibition (usually the relative decrease from the control value, in per cent) in assay [1] was 0.66%; in [2], 0.49%; in assay [3], -0.44%; in assay [4], 1.67%; in [5] it was 5.46%; in [6], 3.59%. In addition, the inhibition is -0.4% in [7]; 0.94% in assay [8]; 2% in assay [9]; 0.44% in assay [10]; 4% in assay [11]; 0.02% in assay [12]. Also, the inhibition is 2.14% in assay [13]; 0.66% in assay [14]; -1.55% in assay [15]; 3.97% in [16]; 5.51% in assay [17]; 5.95% in assay [18]. Further, the results for the inhibition in assay [19] and in assay [20] were 1.37% and 0.86%, respectively.

On to `OCCCNc1nccc(-c2c(-c3ccc(F)cc3)nn3cc(C(F)(F)F)ccc23)n1`, for which the inhibition in [1] is 1.92%; in assay [2], -0.08%; in [3], -2.07%; in assay [4], 2.26%; in assay [5], 5.59%; in assay [6], 2.88%. Further, the inhibition in assay [7] was -0.79%; in assay [8], 0.12%; in assay [9], 1.6%; in assay [10], 0.32%; in [11], -0.96%; in assay [12], -0.81%. For the same compound, the inhibition is -0.18% in assay [13]; -0.21% in assay [14]; -1.07% in assay [15]; 5.25% in assay [16]; 6.5% in assay [17]; 7.07% in assay [18]. Besides, the inhibition was 16.9% in assay [19] and 2.49% in assay [20].

In the case of `Nc1ncnc2occ(-c3ccc(NC(=O)Nc4cc(C(F)(F)F)ccc4F)cc3)c12`, the inhibition in assay [1] is 2.65% and 0.89%; in [2] it was 0.79% and 0.18%; in assay [3], 0.2% and -0.5%; in [4], 0.08% and -0.25%; in assay [5], 4.52% and 6.47%; in [6] it was 2.69% and -2.51%. The inhibition in [7] is -1.12% and -5.1%; in [8], 0.97% and 0.53%; in assay [9] it was 1.19% and 2.46%; in [10], 0.22% and 0.7%; in assay [11], 0.09% and 1.14%; in assay [12], 0.34% and 0.04%. In addition, the inhibition in assay [13] was -1.35% and 1.44%; in assay [14], -0.03% and -0.81%; in assay [15], -1.65% and -0.72%; in assay [16], 5.31% and -3.84%; in [17], 6.74% and 3.25%; in assay [18], 6.29% and -4.61%. Besides, the inhibition is 1.48% and -6.22% in assay [19]; 0.47% and 0.44% in assay [20].

With `Cc1nnc(-c2cccc(-c3ccc(C(=O)NCC4CC4)cc3)c2)o1`, the inhibition in [1] worked out at 1.69%; in [2], 0.89%; in assay [3] it was 0.76%; in assay [4], 3.57%; in assay [5] it was 5.91%; in assay [6], 7.39%. The inhibition in assay [7] is 7.38%; in assay [8], -0.37%; in [9] it was 1.97%; in assay [10] it was 0.91%; in assay [11] it was 1.27%; in assay [12] it was 1.21%. Also, the inhibition is 5.19% in assay [13]; 2.14% in assay [14]; 4.28% in assay [15]; 7.04% in assay [16]; 10.7% in assay [17]; 12.9% in assay [18]. In addition, the inhibition in assay [19] is 5.76%; in assay [20], 2.51%.

On to `CN1CCN(Cc2ccc(-c3cc4ncnc(Nc5ccc(OCc6cccc(F)c6)c(Cl)c5)c4s3)o2)CC1`, for which the inhibition is 2.8% and -1.69% in assay [1]; 1.09% and -0.73% in [2]; 0.63% and 0.18% in assay [3]; 4.48% in assay [4]; 6.3% and 12.4% in assay [5]; 3.47% and 7.21% in assay [6]. Further, the inhibition in [7] was 2.85% and 9.87%; in assay [8] it was -0.54% and 0.21%; in assay [9], 1.02% and 0.98%; in assay [10] it was -0.52% and 0.67%; in assay [11], 0.42% and 1.37%; in assay [12] it was -0.99% and -1.6%. Further, the inhibition is 0.95% and 2.39% in [13]; 0.79% and 1.52% in assay [14]; 0.84% and 3.86% in assay [15]; 4.03% and 8.14% in assay [16]; 12.8% and 15.9% in assay [17]; 2.15% and 4.89% in [18]. For the same compound, the inhibition in assay [19] is 1.94% and 9.4%; in assay [20] it was 1.51% and 5%.

For the compound `N#Cc1ccc2c(-c3ccnc(NC4CC4)n3)c(-c3ccc(F)cc3)nn2c1`, the inhibition turned out to be 0.62% in [1]; 1.11% in [2]; 0.62% in assay [3]; 0.42% in assay [4]; 2.62% in [5]; 1.29% in assay [6]. The inhibition in [7] is 0.44%; in [8], -0.01%; in [9] it was -1.52%; in [10], -0.15%; in assay [11] it was 0.72%; in [12] it was -0.27%. Further, the inhibition is -0.29% in assay [13]; 0.61% in [14]; -0.5% in [15]; 4.86% in [16]; 23.5% in [17]; 24.1% in assay [18]. Further, the inhibition was 68.9% in assay [19] and 1.15% in [20].

For the compound `COc1cccc(-n2ncc3c(N/N=C/c4ccc(C(=O)NCCN(C)C)cc4)ncnc32)c1`, the inhibition is 11.9% in [1]; 0.59% in assay [2]; -0.48% in assay [3]; 5.75% in [4]; 30.5% in assay [5]; 3.32% in assay [6]. Moreover, the inhibition in assay [7] is 7.38%; in [8] it was 1.53%; in assay [9] it was 8.23%; in assay [10] it was 0.17%; in [11] it was 0.88%; in assay [12], 0.5%. For the same compound, the inhibition in [13] was found to be 3.82%; in assay [14] it was 0.76%; in assay [15], 0.52%; in assay [16], 18.3%; in [17], 61.2%; in [18] it was 34.6%. For the same compound, the inhibition is 76% in [19] and 2.76% in assay [20].

For the compound `O=C(O[C@H]1CN[C@H](C#Cc2cc3ncnc(Nc4ccc5c(cnn5Cc5ccccc5)c4)c3s2)C1)N1CCOCC1`, the inhibition in assay [1] is 1.58%; in assay [2], 1.66%; in [3], 0.95%; in [4], 2.11%; in [5], 6.5%; in [6], -0.83%. The inhibition is -1.47% in assay [7]; -1.14% in [8]; -0.83% in assay [9]; -0.43% in assay [10]; -0.51% in [11]; -0.77% in assay [12]. Besides, the inhibition is -0.59% in assay [13]; -0.48% in [14]; -1.44% in assay [15]; -1.61% in [16]; -0.04% in assay [17]; -3.57% in assay [18]. Also, the inhibition in [19] was 1.23%; in assay [20] it was -0.69%.

As to `NC(=O)c1ccc2c(-c3ccnc(NCCCO)n3)c(-c3ccc(F)cc3)nn2c1`, the inhibition was 1.98% in assay [1]; 0.06% in assay [2]; -1.12% in assay [3]; 6.92% in assay [4]; 7.38% in assay [5]; 5.28% in assay [6]. Besides, the inhibition in [7] was 2.16%; in [8], 1.1%; in [9], 0.82%; in assay [10] it was -0.18%; in assay [11] it was 1.11%; in [12], -0.5%. Besides, the inhibition in assay [13] was -0.27%; in assay [14] it was 1.47%; in [15], 1.16%; in [16], 3.64%; in [17], 16%; in [18], 9.22%. Also, the results for the inhibition in [19] and in assay [20] were 40.4% and 4.13%, respectively.
